Results from the supplement of paper PMC13380429.

System: Vero E6 infected with SARS-CoV-2
Assay: inhibition of SARS-CoV-2 cytopathic effect; higher = more antiviral protection, active = above 15
Conditions: 48 h

Measured: inhibition of SARS-CoV-2 cytopathic effect

CC1(C)CC(=O)c2c(C(F)(F)F)nn(-c3ccc(C(N)=O)c(N[C@H]4CC[C@H](OC(=O)CN)CC4)c3)c2C1
inactive: 1 nM -1.61% | 8.33 nM 1.43% | 100 nM 2.1% | 833.33 nM -2.15% | 10000 nM -0.73%

CCN(CC)C(=O)[C@@]1(c2ccccc2)C[C@H]1CN [milnacipran]
inactive: 1 nM -4.3% | 8.33 nM -3.38% | 100 nM -4.94% | 833.33 nM -0.26% | 10000 nM 1.05%

CN(C)C(=O)N[C@H]1CC[C@H](CCN2CCN(c3cccc(Cl)c3Cl)CC2)CC1 [cariprazine]
inactive: 1 nM -2.57% | 8.33 nM 1.1% | 100 nM -0.14% | 833.33 nM 3.01% | 10000 nM -3.84%

C[C@H]1CNCCCN1S(=O)(=O)c1cccc2cncc(F)c12 [ripasudil]
inactive: 1 nM -0.82% | 8.33 nM 0.41% | 100 nM -1.45% | 833.33 nM -1.5% | 10000 nM -5.58%

O=C(/C=C/c1ccc(O)c(O)c1)O[C@@H]1C[C@](O)(C(=O)O)C[C@@H](O)[C@H]1O [chlorogenic-acid]
inactive: 1 nM -0.66% | 8.33 nM 1.67% | 100 nM 1.61% | 833.33 nM -0.18% | 10000 nM -0.05%

O=C(c1ccc(OCCN2CCCCC2)cc1)c1c(-c2ccc(O)cc2)sc2cc(O)ccc12 [raloxifene]
inactive: 1 nM 3.31% | 8.33 nM 1.2% | 100 nM 2.79% | 833.33 nM 4.77%
active: 10000 nM 24.4%

Cc1nnc2ccc(-c3cccc(C(F)(F)F)c3)nn12
inactive: 1 nM -0.37% | 8.33 nM 3.68% | 100 nM 2.78% | 833.33 nM 1.93% | 10000 nM 2.16%

COc1cc(C#N)ccc1S(=O)(=O)Nc1ccc2c(c1)cc(C)c(=O)n2C
inactive: 1 nM -2.94% | 8.33 nM 1.53% | 100 nM 0.3% | 833.33 nM -4.02% | 10000 nM -0.1%

CC(C)(C)NCC(O)COc1cc(Cl)ccc1Cl (stereo not given) [cloranolol]
inactive: 1 nM -3.31% | 8.33 nM -3.27% | 100 nM -3.87% | 833.33 nM -3.29% | 10000 nM -8.51%

COc1cc2c(NC3CCN(C(C)C)CC3)nc(N3CCC(F)(F)CC3)nc2cc1OCCCN1CCCC1
active: 10000 nM 68.5%
inactive: 1 nM -0.61% | 8.33 nM 0.14% | 100 nM 3.08% | 833.33 nM 0.9%

CCCCC1CCC(c2nc(-c3ccncc3)no2)CC1 (stereo not given)
inactive: 1 nM 1.12% | 8.33 nM 0.82% | 100 nM -0.05% | 833.33 nM 0.32% | 10000 nM 2.33%

Nc1nc(=O)c2nc(CNc3ccc(C(=O)N[C@@H](CCC(=O)O)C(=O)O)cc3)cnc2[nH]1 [folic-acid]
inactive: 1 nM -1.27% | 8.33 nM 1.24% | 100 nM 0.24% | 833.33 nM 1.38% | 10000 nM -0.44%

O=C1N[C@@H]2[C@@H](O)[C@@H](O)[C@H](O)[C@@H](CO)N2C1=O [kifunensine]
inactive: 1 nM 0.31% | 8.33 nM 1.46% | 100 nM 3.44% | 833.33 nM 4.14% | 10000 nM 14.9%

CN1CCC(=C2c3ccccc3CCn3c(C=O)cnc32)CC1 [alcaftadine]
inactive: 1 nM -1.5% | 8.33 nM 0.26% | 100 nM -2.72% | 833.33 nM 0.36% | 10000 nM -2.28%

O=C(Nc1ccc(F)cc1)N1CCc2ccccc2[C@@H]1c1ccc(C(F)(F)F)cc1
inactive: 1 nM 0.09% | 8.33 nM -1.41% | 100 nM -0.59% | 833.33 nM -1.97% | 10000 nM -1.53%

C=C[C@@]1(C)CC(=O)[C@]2(O)[C@@]3(C)[C@@H](O)CCC(C)(C)[C@@H]3[C@H](O)[C@H](OC(C)=O)[C@@]2(C)O1 [colforsin]
inactive: 1 nM 2% | 8.33 nM 2.29% | 100 nM 2.56% | 833.33 nM -1.53% | 10000 nM 0.905%

Cc1cccc(-c2[nH]c(C(C)(C)C)nc2-c2ccc3c(c2)OCO3)n1
inactive: 1 nM -0.26% | 8.33 nM -0.29% | 100 nM -0.87% | 833.33 nM -5.24% | 10000 nM -2.91%

O=C(O)/C=C/c1ccc(Cn2ccnc2)cc1 [ozagrel]
inactive: 1 nM 0.02% | 8.33 nM 3.28% | 100 nM 0.19% | 833.33 nM 0.75% | 10000 nM -0.91%

C[C@@H](O[C@H]1OCCN(Cc2n[nH]c(=O)[nH]2)[C@H]1c1ccc(F)cc1)c1cc(C(F)(F)F)cc(C(F)(F)F)c1 [aprepitant]
inactive: 1 nM -2.6% | 8.33 nM -2.93% | 100 nM -3.21% | 833.33 nM -4.32% | 10000 nM -6.5%

CNC[C@H](O)c1ccc(O)c(O)c1 [epinephrine]
inactive: 1 nM 3.04% | 8.33 nM 3.04% | 100 nM -1.01% | 833.33 nM 0.24% | 10000 nM -0.94%

Fc1cc(-c2cccc3ncc(-c4cnn(C5CCNCC5)c4)nc23)cc(F)c1CN1CCOCC1
active: 10000 nM 63.3%
inactive: 1 nM 1.49% | 8.33 nM 2.64% | 100 nM -2.32% | 833.33 nM -1.44%

COc1ccc2nc3cc(Cl)ccc3c(Nc3cc(CN4CCCC4)c(O)c(CN4CCCC4)c3)c2n1 [pyronaridine]
inactive: 1 nM 3.08% | 8.33 nM 4.56% | 100 nM 8.6% | 833.33 nM 3.79% | 10000 nM -18.6%

CC1C(=O)OC2C(O)C34C5CC(C(C)(C)C)C36C(OC(=O)C6O)OC4(C(=O)O5)C12O (stereo not given) [ginkgolide-B]
inactive: 1 nM 1.36% | 8.33 nM 0.56% | 100 nM -1.98% | 833.33 nM 2.69% | 10000 nM 0.1%

CCCNC(=O)Nc1ccc(Oc2ncnc3cc(OC)c(OC)cc23)cc1Cl
inactive: 1 nM 0.58% | 8.33 nM 0.62% | 100 nM 1.2% | 833.33 nM 0.47% | 10000 nM -2.74%

CC=CC1=C(C(=O)O)N2C(=O)[C@@H](NC(=O)[C@H](N)c3ccc(O)cc3)[C@H]2SC1 (mixture of isomers) [cefprozil]
inactive: 1 nM -0.42% | 8.33 nM 0.76% | 100 nM 2.16% | 833.33 nM -0.77% | 10000 nM 8.62%

NC(=O)CCCCn1ccc(/N=C(\N)NCC(F)(F)F)n1
inactive: 1 nM 0.43% | 8.33 nM 2.16% | 100 nM -1.98% | 833.33 nM 0.05% | 10000 nM -0.82%

CC(C)(C)CC(=O)Nc1c(F)cc(C(=O)/N=c2\sccn2COP(=O)(O)O)cc1F
inactive: 1 nM 0.06% | 8.33 nM -0.74% | 100 nM -3.11% | 833.33 nM -0.94% | 10000 nM 2.91%

N#CCC(=O)NN [cyacetacide]
inactive: 1 nM -3.1% | 8.33 nM 1.89% | 100 nM 6.23% | 833.33 nM 6.6% | 10000 nM 7.12%

CCc1cnn2c(NCc3ccc[n+]([O-])c3)cc(N3CCCC[C@H]3CCO)nc12 [dinaciclib]
inactive: 1 nM 1.49% | 8.33 nM -1.48% | 100 nM -3.71% | 833.33 nM -9.46% | 10000 nM -8.75%

CCN(CCCc1ccccc1)CCCc1ccccc1 [alverine]
inactive: 1 nM -0.33% | 8.33 nM 1.03% | 100 nM -0.23% | 833.33 nM -0.58% | 10000 nM -0.57%

N[C@@H]1CCN(c2cccnc2)C1
inactive: 1 nM 0.23% | 8.33 nM 0.19% | 100 nM 1.46% | 833.33 nM 2.41% | 10000 nM 3.85%

CN1CCC(=C2c3ccccc3CCc3sccc32)CC1 [pizotifen]
inactive: 1 nM 2.55% | 8.33 nM -0.27% | 100 nM 0.72% | 833.33 nM 1.5% | 10000 nM -3.38%

COc1cc(S(C)(=O)=O)ccc1Nc1nc2ccc(-c3ccc(NC(=O)[C@H](C)c4ccc(F)cc4)cc3)cn2n1
inactive: 1 nM 0.71% | 8.33 nM -3.05% | 100 nM 0.88% | 833.33 nM -5.66% | 10000 nM -4.51%

Nc1nc(O)c2ncn(CCC(CO)CO)c2n1 [penciclovir]
inactive: 1 nM -0.77% | 8.33 nM -0.01% | 100 nM -0.81% | 833.33 nM 0.81% | 10000 nM -2.4%

CCOc1cc(C=O)ccc1O [ethyl-vanillin]
inactive: 1 nM -2.26% | 8.33 nM 2.03% | 100 nM -1.95% | 833.33 nM -0.96% | 10000 nM -1.21%

Cc1c(CN2CCN(C(=O)[C@H](C)O)CC2)sc2c(N3CCOCC3)nc(-c3cnc(N)nc3)nc12
inactive: 1 nM -0.71% | 8.33 nM 0.05% | 100 nM 0.57% | 833.33 nM -5.06% | 10000 nM -12.7%

NCC1CC(=O)N(Cc2ccccc2)C1 (stereo not given) [nebracetam]
inactive: 1 nM 2.53% | 8.33 nM 1.25% | 100 nM 1.38% | 833.33 nM 1.16% | 10000 nM 0.26%

CC(C)Cc1ccc([C@@H](C)C(=O)NS(C)(=O)=O)cc1 [reparixin]
inactive: 1 nM 2.11% | 8.33 nM 3.05% | 100 nM 3.66% | 833.33 nM 0.65% | 10000 nM 4.19%

CC[C@H](CC#N)OC(=O)N[C@@H](C)c1cccc(NC(=O)Nc2ccc(-c3cnco3)c(OC)c2)c1
inactive: 1 nM 0.48% | 8.33 nM 4.56% | 100 nM 0.06% | 833.33 nM 10.2% | 10000 nM 13.2%

Cn1cnc([N+](=O)[O-])c1Sc1ncnc2[nH]cnc12 [azathioprine]
inactive: 1 nM -3.67% | 8.33 nM 2.21% | 100 nM 2.74% | 833.33 nM 3.46% | 10000 nM -3.46%
